# PubChem BioAssay
# Several values for one entry are separate records, joined by “and”; a condition that tells them apart may be missing. Identical values can stand only once. Records with an inconclusive call do not appear. Activity calls are given as the source filed them. Unless noted, no stated cut-off is given here; in the data, active means inhibition above about 80%; inactive means the rest.
# Columns and labels:
# [1] = viability loss in pontine glioma line – cell-based, SU-DIPG-IV, MIPE4.0, CellTiter-Glo, qHTS, dose response (AID 1347063; cut-off not given, nearly all actives have AC50 up to about 30 µM;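 further: compound exposure lasted 48 hours before the viability readout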); details: CellTiter-Glo ATP luminescence
# [2] = P. berghei load reduction in hepatocytes – cell-based, HepG2, luciferase luminescence, HepG2 viability, primary screen (AID 624349; in the data active means parasite load remaining mostly below about 12%, no sharp cut-off; inactive means mostly above about 10%;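 further: 100% = mean of DMSO negative control wells on the same plate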); details: P. berghei liver stage in HepG2, luciferase luminescence, concentration not given here; parasite load remaining: stronger effect = lower value; viability: measured here: HepG2 viability without parasites
# [3] = growth inhibition, single agents and combos, LFS_MB_1R, cell-based, cisplatin or BGB combos, synergistic combos for chromothripsis tumors (AID 1671452); details: LFS_MB_1R medulloblastoma cells, stronger effect = higher value;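 further: cells exposed for 96 hours before readout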
# [4] = growth inhibition, single agents and combos, CRL2098, cell-based, BGB or cisplatin IC20 combos, synergistic combos for chromothripsis tumors (AID 1671454); details: CRL2098 osteosarcoma cells, drug combinations, stronger effect = higher value;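 further: cells exposed for 96 h before readout; 0% = vehicle DMSO and 100% = killing by high DMSO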
# [5] = growth inhibition, single agents and combos, HD-MB03, cell-based, BGB or cisplatin IC20 combos, synergistic combos for chromothripsis tumors (AID 1671455; in the data active means inhibition above about 83%;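 further: 0% = vehicle DMSO and 100% = high DMSO as cytotoxic control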); details: HD-MB03 medulloblastoma cells, stronger effect = higher value
# [6] = growth inhibition, single agents and combos, UWB1.289, cell-based, BGB or cisplatin combos, synergistic combos for chromothripsis tumors (AID 1671456); details: UWB1.289 ovarian carcinoma cells, stronger effect = higher value;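 further: cells exposed to compound for four days; 0% = vehicle DMSO and 100% = killing by high DMSO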
# [7] = growth inhibition, single agents and combos, LFS_MB_2R, cell-based, cisplatin combos, synergistic combos for chromothripsis tumors (AID 1671457); details: LFS_MB_2R medulloblastoma cells, stronger effect = higher value;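 further: cells exposed to compound for four days before readout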
# [8] = UWB1.289_BRCA1 ovarian cancer growth, cell-based, BGB or cisplatin combinations (AID 1671459); details: UWB1.289 BRCA1 ovarian carcinoma, drug combinations, stronger effect = higher value
# [9] = drug combination toxicity in non-malignant astrocytes – cell-based, BGB or cisplatin IC20 combos, cytotoxicity control for chromothriptic childhood tumor combination screen (AID 1671460); details: Human astrocytes, viability inhibition, drug combinations, at 0.5 µM, stronger effect = higher value;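 further: cells exposed to compounds for 96 hours before viability readout; 0% = vehicle and 100% = killing control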
# [10] = tested on: Neuropilin-2 / VEGF-C interaction (human); assay: small molecules blocking Neuropilin-2/VEGF-C interaction – biochemical, microplate binding format, z-score (AID 743281; call rule not given here); details: microplate NRP2/VEGF-C binding assay; stronger effect = lower value
# [11] = tested on: Aerobactin synthetase IucA (Klebsiella pneumoniae); assay: inhibition of K. pneumoniae IucA enzyme – biochemical, Tocris library, absorbance (AID 1345561; call rule not given here;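 further: 100% = enzyme without compound and 0% = no enzyme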); details: purified IucA enzyme assay, absorbance (OD) read-out; stronger effect = lower value;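 tested at 8 µM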
# [12] = chitosan synthesis blockers in C. neoformans – flow cytometry, Cibacron Brilliant Red staining (AID 1347148; call rule not given here;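 further: compound exposure lasted three days at 37 degrees C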); details: Cryptococcus neoformans chitosan, stronger effect = lower value; at 99.1 µM unless noted
# [13] = measured here: combination with cisplatin, at 0.5 µM
# [14] = measured here: combination with cisplatin, at 5 µM
smiles,measurement,setting,value
O=C(O)c1cc(=O)c2c(OCC(O)COc3cccc4oc(C(=O)O)cc(=O)c34)cccc2o1,outcome,[1],inactive
S=c1nc[nH]c2nc[nH]c12,parasite load remaining,[2],27.1% (inactive) and 38.1% (inactive) and 20.6% (inactive)
same,viability,[2],73.4% and 55.1% and 57.4%
same,outcome,[1],inactive
same,inhibition,[3]; at 0.5 µM,-9.9% (inactive) and -33.2% (inactive) and -36.1% (inactive)
same,inhibition,"[3]; measured here: combination with BGB IC40, at 0.05 µM",14.7% and -35.7% and -8.62%
same,inhibition,[3]; [13],-4.25% and -33.8% and -75.5%
same,inhibition,[3]; [14],-15.4% and -37% and -57.5%
same,inhibition,[4]; at 0.5 µM,-2.69% (inactive) and -57.6% (inactive) and -53.9% (inactive)
same,inhibition,"[4]; measured here: combination with BGB at IC20, at 0.5 µM",-5.16% and -41% and -65.5%
same,inhibition,"[4]; measured here: combination with cisplatin at IC20, at 0.5 µM",-32% and -63.9% and -65.9%
same,inhibition,[5]; at 0.5 µM,-4.55% (inactive) and -3.29% (inactive) and -17.6% (inactive)
same,inhibition,"[5]; measured here: combo with BGB at IC20, at 0.5 µM",-4.3% and -15.6% and -16.3%
same,inhibition,"[5]; measured here: combo with cisplatin at IC20, at 0.5 µM",-5.54% and 2.44% and -26.8%
same,inhibition,[6]; at 0.5 µM,57.7% (inactive) and 56.2% (inactive) and 56.1% (inactive)
same,inhibition,"[6]; measured here: inhibition with BGB combination, at 0.05 µM",-14.8% and -13.6% and -15.6%
same,inhibition,"[6]; measured here: inhibition with cisplatin combination, at 0.05 µM",-7.08% and -3.38% and -9.93%
same,inhibition,[7]; at 0.5 µM,-7.19% (inactive) and -1.38% (inactive) and -2.98% (inactive)
same,inhibition,[7]; [13],-15.5% and -27.1% and 4.18%
same,inhibition,[7]; [14],-9.32% and -12.4% and -4.44%
same,inhibition,"[8]; BGB combination, concentration series, at 5 µM",95.7% and 91.5% and 93.1%
same,inhibition,[8]; at 0.5 µM,63.6% (inactive) and 53.4% (inactive) and 47.8% (inactive)
same,inhibition,"[8]; cisplatin combination, concentration series, at 5 µM",100% and 93.5% and 94.9%
same,inhibition,[9],13.8% (inactive) and -4.07% (inactive) and -10.8% (inactive)
same,inhibition,[9]; measured here: combo with BGB IC20,14.2% and -8.32% and -0.26%
same,inhibition,[9]; measured here: combo with cisplatin IC20,3.43% and 3.12% and -27.4%
CCOC(=O)C1=C(C)NC(C)=C(C(=O)OC)C1c1cccc([N+](=O)[O-])c1 (centres undefined),z-score,[10],0.0382 (inactive)
same,remaining activity,[11],111% (inactive)
same,fold fluorescence,[12],5.19 [at 138.7 µM] (inactive)
